# From the supplement of paper PMC8728848
# The entries come from a sample that favours the strongest signals as a whole.
# Columns and labels:
# Experiment in all cases: glycan array binding signal (z-score within array); higher = stronger binding
# Conditions in all cases: glycan notation: IUPAC condensed, linker removed
# [1] = target: GalNAc(b1-3)GlcNAc
# In short: (§1)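 The binding signal is a Z-score computed within each array. Data were drawn from 3228 arrays in the Consortium for Functional Glycomics database, restricted to those with a known protein sequence. Scores were averaged over arrays of the same protein sequence at different concentrations or buffers, and over linkers, and negative values can be taken as non-binding.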
# [2] = target: GalNAc(b1-4)GlcNAc
# In short: as §1
# [3] = target: GalNAc4S6S(b1-4)GlcNAc
# In short: as §1
# [4] = target: GlcA(b1-3)Gal
# In short: as §1
# [5] = target: GlcA(b1-6)Gal
# In short: as §1
# [6] = target: GlcNAc(a1-4)Gal(b1-4)GlcNAc(b1-3)Gal(b1-4)Glc
# In short: as §1
# [7] = target: GlcNAc(a1-4)Gal(b1-4)GlcNAc(b1-3)Gal(b1-4)[Fuc(a1-3)]GlcNAc(b1-3)Gal(b1-4)[Fuc(a1-3)]GlcNAc
# In short: as §1
# [8] = target: GlcNAc(b1-3)Gal(b1-4)GlcNAc
# In short: as §1
# [9] = target: GlcNAc(b1-3)Gal(b1-4)GlcNAc(b1-2)[GlcNAc(b1-3)Gal(b1-4)GlcNAc(b1-6)]Man(a1-6)[GlcNAc(b1-3)Gal(b1-4)GlcNAc(b1-2)Man(a1-3)]Man(b1-4)GlcNAc(b1-4)GlcNAc
# In short: as §1
# [10] = target: Man(a1-2)Man(a1-6)[Man(a1-3)]Man(a1-6)[Man(a1-2)Man(a1-2)Man(a1-3)]Man
# In short: as §1
# [11] = target: Neu5Ac(a2-3)Gal(b1-3)GlcNAc(b1-3)Gal(b1-3)GlcNAc
# In short: as §1
# [12] = target: Neu5Ac(a2-3)Gal(b1-3)[Fuc(a1-4)]GlcNAc
# In short: as §1
# [13] = target: Neu5Ac(a2-3)Gal(b1-4)GlcNAc(b1-2)Man(a1-3)[Neu5Ac(a2-6)Gal(b1-4)GlcNAc(b1-2)Man(a1-6)]Man(b1-4)GlcNAc(b1-4)GlcNAc
# In short: as §1
# [14] = target: Neu5Ac(a2-3)Gal(b1-4)GlcNAc(b1-3)Gal(b1-4)GlcNAc(b1-6)[Gal(b1-3)]GalNAc
# In short: as §1
# [15] = target: Neu5Ac(a2-3)Gal(b1-4)[Fuc(a1-3)]GlcNAc(b1-3)Gal
# In short: as §1
# [16] = target: Neu5Ac(a2-3)Gal(b1-4)[Fuc(a1-3)]GlcNAc6S
# In short: as §1
# [17] = target: Neu5Ac(a2-6)Gal(b1-4)GlcNAc(b1-2)[Neu5Ac(a2-6)Gal(b1-4)GlcNAc(b1-4)]Man(a1-3)[GlcNAc(b1-4)][Neu5Ac(a2-6)Gal(b1-4)GlcNAc(b1-2)[Neu5Ac(a2-6)Gal(b1-4)GlcNAc(b1-6)]Man(a1-6)]Man(b1-4)GlcNAc(b1-4)GlcNAc
# In short: as §1
# [18] = target: Neu5Ac(a2-6)Gal(b1-4)GlcNAc(b1-3)Gal(b1-4)GlcNAc(b1-3)Gal(b1-4)GlcNAc(b1-2)Man(a1-3)[Neu5Ac(a2-6)Gal(b1-4)GlcNAc(b1-3)Gal(b1-4)GlcNAc(b1-3)Gal(b1-4)GlcNAc(b1-2)Man(a1-6)]GalNAc
# In short: as §1
# [19] = target: Neu5Gc(a2-8)Neu5Gc(a2-3)Gal(b1-4)GlcNAc(b1-3)Gal(b1-4)GlcNAc
# In short: as §1
binder,measurement,setting,value
"AT3G44510(29) (Arabidopsis thaliana), F4J341 (protein) MEEHLQGRIKLHDGRYLAYKERGVPKDDAKFTIVLVHGFGSSKDMNFNVSQELVNEIGIYFVLYDRAGYGESDPNPKRSLKSEAYDVQELADGLEIGSRFYLIGISMGSYTVWSCLKHIPQRLAGVAMVAPVVNFRWPSIPKSLMPKDYRREVAKWSVWIANYFPGLLQWLVTQNMFSTTSMLEKNPVYFNDQDIEVLKHIKGFPMLTKEKLRERGVFGTLRSDFLVAFGDWDFDPADLPDPSLSGPEKGSSSVHIWQGYEDKVMPFQLQRCLCRKLPWIRYHEVPKGGHLIVHYDGICDAILKSLLLGEDLPMYKPKAVITEPA",glycan array binding signal (z-score),[1],-0.421
same,glycan array binding signal (z-score),[2],9.27
same,glycan array binding signal (z-score),[3],-0.488
same,glycan array binding signal (z-score),[4],1.18
same,glycan array binding signal (z-score),[5],0.079
same,glycan array binding signal (z-score),[6],0.232
same,glycan array binding signal (z-score),[7],1.31
same,glycan array binding signal (z-score),[8],0.6
same,glycan array binding signal (z-score),[9],2.5
same,glycan array binding signal (z-score),[10],-0.613
same,glycan array binding signal (z-score),[11],-0.556
same,glycan array binding signal (z-score),[12],-0.723
same,glycan array binding signal (z-score),[13],2.04
same,glycan array binding signal (z-score),[14],-0.343
same,glycan array binding signal (z-score),[15],-0.706
same,glycan array binding signal (z-score),[16],0.419
same,glycan array binding signal (z-score),[17],-0.785
same,glycan array binding signal (z-score),[18],2.59
same,glycan array binding signal (z-score),[19],0.206
